Test results reported in PubChem BioAssay (NCATS).
A number with no mark means an inactive call. For some of these results: Results with a measured potency or affinity are listed apart. The source made the active and inactive calls. No rule for the calls is given here.

Conditions: Ebola virus entry assay, green fluorescence channel
For efficacy in this document: 0% is about no effect.

| SMILES | efficacy [%] |
| --- | --- |
| O=C(O)CCCCC(=O)O | -12.4 |
| C[N+](C)(CCOc1ccccc1)Cc1cccs1 | -18.5 |
| O=C(O)c1cc(-c2ccccc2)nc2ccccc12 | -14.9 |
| CC(CN(C)C)C(C)(O)Cc1ccc(Cl)cc1 (stereo not drawn) | 33.9 |
| CCC1(c2ccc(N)cc2)CCC(=O)NC1=O (stereo not drawn) | -15.9 |
| CC(C)(C)C1CCC(CC2=C(O)c3ccccc3C(=O)C2=O)CC1 (stereo not drawn) | -22.8 |
| O=C(O)[C@@H]1[C@H]2C[C@H]3c4[nH]c5ccccc5c4CCN3C[C@@H]2CC[C@@H]1O | 38.8 |
| Nc1ccc(C(=O)O)cc1 | -10.9 |
| CC(C)(C)c1cc(C=O)cc(C(C)(C)C)c1O | 23.6 |
| C[C@]12CC[C@H]3[C@@H](CC[C@@]45O[C@H]4C(O)=C(C#N)C[C@]35C)[C@H]1CC[C@H]2O | 26.8 |
| Cc1scc2c1N(C(=O)CN1CCN(C)CC1)c1ccccc1NC2=O | 20.4 |
| COC(=O)[C@@H](N)CCCN/C(N)=N/[N+](=O)[O-] | -11.3 |
| CC(=O)Oc1cccc2c1C(=O)c1c(OC(C)=O)cc(C(=O)O)cc1C2=O | -17.1 |
| NS(=O)(=O)c1cc2c(cc1Cl)NC(C(Cl)Cl)NS2(=O)=O (stereo not drawn) | -21 |
| CCOc1nc2cccc(C(=O)O)c2n1Cc1ccc(-c2ccccc2-c2nn[nH]n2)cc1 | 27.1 |
| CCCCC(=O)OCC(=O)[C@H]1[C@H](C)C[C@H]2[C@@H]3C[C@H](F)C4=CC(=O)C=C[C@]4(C)[C@@]3(F)[C@@H](O)C[C@@]21C | 21.9 |
| Cc1c(N(C)CS(=O)(=O)O)c(=O)n(-c2ccccc2)n1C | -26.4 |
| ClCCN1CCCC1 | -44.4 |
| NC(=O)c1cccnc1 | -19.3 |
| CS(=O)(=O)c1ccc([C@@H](O)[C@@H](CF)NC(=O)C(Cl)Cl)cc1 | -18.1 |

| SMILES | efficacy [%] |
| --- | --- |
| O=c1[nH]c(=O)n([C@H]2C[C@H](O)[C@@H](CO)O2)cc1Br | -9.16 |
| CCOc1ccc(NC(=O)CC(C)O)cc1 (stereo not drawn) | 16.1 |
| O=C1c2c(O)cccc2Cc2cccc(O)c21 | -17.8 |
| N#CCC(=O)NN | -12.5 |
| CC(CC(C#N)(c1ccccc1)C(C)C)N(C)C (stereo not drawn) | -15 |
| Cc1nc2ccccn2c(=O)c1CCN1CCC(C(=O)c2ccc(F)cc2)CC1 | 25.5 |
| CCOC(=O)CC(SP(=S)(OC)OC)C(=O)OCC (stereo not drawn) | -13.3 |
| O=C1OC(CCN2CCCCC2)OC1(c1ccccc1)c1ccccc1 (stereo not drawn) | -23.4 |
| CC1(C)OC(=O)NC1=O | 15.4 |
| O=C(CCCl)NCc1ccccc1 | -26.1 |
| COc1cc2c3cc1Oc1cc(ccc1O)C[C@@H]1c4c(cc(OC)c(O)c4Oc4ccc(cc4)C[C@@H]3N(C)CC2)CC[N+]1(C)C | -16.5 |
| NNc1ccccc1 | -13.5 |
| CC(C(=O)O)c1ccc(C(=O)c2ccccc2)s1 (stereo not drawn) | -17.9 |
| CC(=O)NCCCCCC(=O)O | -20.5 |
| Cc1cc(NS(=O)(=O)c2ccc(N)cc2)nc(C)n1 | -28.1 |
| CCN(CC)C(=O)c1ccc(O)c(OC)c1 | 13.1 |
| Cc1ccsc1/C=C/C1=NCCCN1C | -24.4 |
| COC1CC(=C(c2cccs2)c2cccs2)C[N+](C)(C)C1 (stereo not drawn) | 18.8 |
| COc1cc2nc(Cl)nc(N)c2cc1OC | -33.8 |

Conditions: Ebola virus entry assay, ratio channel

| SMILES | outcome |
| --- | --- |
| C[N+](C)(CCOc1ccccc1)Cc1cccs1 | inactive |
| O=C(O)c1cc(-c2ccccc2)nc2ccccc12 | inactive |
| CC(CN(C)C)C(C)(O)Cc1ccc(Cl)cc1 (stereo not drawn) | inactive |
| CCC1(c2ccc(N)cc2)CCC(=O)NC1=O (stereo not drawn) | inactive |
| CC(C)(C)C1CCC(CC2=C(O)c3ccccc3C(=O)C2=O)CC1 (stereo not drawn) | inactive |
| O=C(O)[C@@H]1[C@H]2C[C@H]3c4[nH]c5ccccc5c4CCN3C[C@@H]2CC[C@@H]1O | inactive |
| Nc1ccc(C(=O)O)cc1 | inactive |
| CC(C)(C)c1cc(C=O)cc(C(C)(C)C)c1O | inactive |
| C[C@]12CC[C@H]3[C@@H](CC[C@@]45O[C@H]4C(O)=C(C#N)C[C@]35C)[C@H]1CC[C@H]2O | inactive |
| COC(=O)[C@@H](N)CCCN/C(N)=N/[N+](=O)[O-] | inactive |
| NS(=O)(=O)c1cc2c(cc1Cl)NC(C(Cl)Cl)NS2(=O)=O (stereo not drawn) | inactive |
| CCOc1nc2cccc(C(=O)O)c2n1Cc1ccc(-c2ccccc2-c2nn[nH]n2)cc1 | inactive |
| CCCCC(=O)OCC(=O)[C@H]1[C@H](C)C[C@H]2[C@@H]3C[C@H](F)C4=CC(=O)C=C[C@]4(C)[C@@]3(F)[C@@H](O)C[C@@]21C | inactive |
| Cc1c(N(C)CS(=O)(=O)O)c(=O)n(-c2ccccc2)n1C | inactive |
| ClCCN1CCCC1 | inactive |
| NC(=O)c1cccnc1 | inactive |
| CS(=O)(=O)c1ccc([C@@H](O)[C@@H](CF)NC(=O)C(Cl)Cl)cc1 | inactive |

| SMILES | outcome |
| --- | --- |
| O=c1[nH]c(=O)n([C@H]2C[C@H](O)[C@@H](CO)O2)cc1Br | inactive |
| O=C1c2c(O)cccc2Cc2cccc(O)c21 | inactive |
| N#CCC(=O)NN | inactive |
| CC(CC(C#N)(c1ccccc1)C(C)C)N(C)C (stereo not drawn) | inactive |
| Cc1nc2ccccn2c(=O)c1CCN1CCC(C(=O)c2ccc(F)cc2)CC1 | inactive |
| CCOC(=O)CC(SP(=S)(OC)OC)C(=O)OCC (stereo not drawn) | inactive |
| O=C1OC(CCN2CCCCC2)OC1(c1ccccc1)c1ccccc1 (stereo not drawn) | inactive |
| CC1(C)OC(=O)NC1=O | inactive |
| O=C(CCCl)NCc1ccccc1 | inactive |
| COc1cc2c3cc1Oc1cc(ccc1O)C[C@@H]1c4c(cc(OC)c(O)c4Oc4ccc(cc4)C[C@@H]3N(C)CC2)CC[N+]1(C)C | inactive |
| NNc1ccccc1 | inactive |
| CC(C(=O)O)c1ccc(C(=O)c2ccccc2)s1 (stereo not drawn) | inactive |
| CC(=O)NCCCCCC(=O)O | inactive |
| Cc1cc(NS(=O)(=O)c2ccc(N)cc2)nc(C)n1 | inactive |
| CCN(CC)C(=O)c1ccc(O)c(OC)c1 | inactive |
| Cc1ccsc1/C=C/C1=NCCCN1C | inactive |
| COc1cc2nc(Cl)nc(N)c2cc1OC | inactive |
